The entries come from a sample that favours hits as a whole.
HT1080 IDH1KD tx: qHTS for induction of synthetic lethality in tumor cells producing 2HG: qHTS for the HT-1080-IDH1KD cell line; HT-1080 IDH1 knockdown viability, ATP luminescence, 48 h; Potency, µM (doses to about 46.1 µM), hits mostly cytotoxic; 2% of 360,000 active
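Cytotoxicity counter-line: IDH1KD HT-1080, 48 h, CellTiter-Glo. Curves classed by r2, magnitude and activity.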
12-LOX inh: Primary qHTS assay for inhibitors of human arachidonate 12S-lipoxygenase (ALOX12): Round 2. Polyunsaturated fatty acid lipoxygenase ALOX12 (Homo sapiens), P18054. purified 12hLO, xylenol orange hydroperoxide absorbance. Potency, µM (titrated, usually from 108 µM), usual class: inhibitors. 1.1% of 580,000 active. AID 1671190, 2021
Target sequence (P18054 whole entry, looked up): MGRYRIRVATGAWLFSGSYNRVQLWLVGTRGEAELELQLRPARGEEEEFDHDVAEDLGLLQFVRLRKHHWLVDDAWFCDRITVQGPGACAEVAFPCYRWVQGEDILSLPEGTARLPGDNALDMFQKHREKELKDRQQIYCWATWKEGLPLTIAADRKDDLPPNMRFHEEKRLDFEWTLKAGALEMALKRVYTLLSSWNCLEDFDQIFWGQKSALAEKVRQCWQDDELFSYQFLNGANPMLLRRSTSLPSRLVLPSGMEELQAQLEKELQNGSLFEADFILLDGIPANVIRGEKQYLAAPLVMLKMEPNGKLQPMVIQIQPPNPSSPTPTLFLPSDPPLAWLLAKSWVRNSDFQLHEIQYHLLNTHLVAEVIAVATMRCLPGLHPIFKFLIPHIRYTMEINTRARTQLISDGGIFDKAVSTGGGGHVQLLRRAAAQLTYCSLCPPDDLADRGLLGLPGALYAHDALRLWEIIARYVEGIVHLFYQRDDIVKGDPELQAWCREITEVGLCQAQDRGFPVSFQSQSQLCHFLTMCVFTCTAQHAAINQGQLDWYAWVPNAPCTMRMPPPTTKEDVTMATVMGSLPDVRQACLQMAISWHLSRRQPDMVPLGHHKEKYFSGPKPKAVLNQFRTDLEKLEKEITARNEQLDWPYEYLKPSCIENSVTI
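Purified human 12hLO (150 nM final) in 25 mM Hepes, 0.01% Triton X-100, pH 7.0 was preincubated 15 min at room temperature with compound. Then 40 uM arachidonic acid was added, 30 min. Hydroperoxide was read by Fe-XO absorbance ratio 573/405 nm.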
TDP1 cell noCPT: qHTS for Inhibitors of human tyrosyl-DNA phosphodiesterase 1 (TDP1): qHTS in cells in absence of CPT; DT40 Tdp1-/- hTDP1 cells, no CPT, ATP luminescence, 48 h; Potency, µM (doses to about 46.2 µM), usual class: inhibitors; 15% of 420,000 active; note: nearly all actives have a fitted effect of over 55% in size
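Seeded 400 DT40-hTDP1 cells/well (vehicle DMSO, no 20 nM CPT); pinned compounds; ≥48 hr at 37 °C; CellTiter-Glo luminescence as viability measure.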
IL1B secr inh: qHTS for Inhibitors of Inflammasome Signaling: IL-1-beta AlphaLISA Primary Screen. activity change, % at 57.5 µM. 4.7% of 360,000 active. THP-1 LPS/ATP IL-1B secretion, AlphaLISA, 16 h; hits give low values. AID 743279, 2014; in the data active = activity change below about -50%; inconclusive = mostly about -30% to -49%
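THP-1 cells pretreated 1 hr with compounds (up to 57.5 uM final), then stimulated with LPS (250 ng/mL final) plus ATP (1.25 mM final); secreted IL-1B measured by AlphaLISA after 16 hr, decreased signal indicating inhibition.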
DT40 TDP1 CPT: qHTS for Inhibitors of human tyrosyl-DNA phosphodiesterase 1 (TDP1): qHTS in cells in presence of CPT; chicken DT40 Tdp1-/-;hTDP1 cells + 20 nM CPT, ATP luminescence, 48 h; Potency, µM (highest dose often 46.2 µM), actives largely listed as inhibitors; 12% of 420,000 active; note: nearly all actives have a fitted effect of over 55% in size
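Chicken DT40 Tdp1-/- cells stably complemented with human TDP1 were seeded at 400 cells/well in medium containing 20 nM camptothecin, exposed to pin-transferred compounds, and grown at 37 °C for at least 48 hr. Viability was read as ATP luminescence.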
HT1080NT lethal: qHTS for induction of synthetic lethality in tumor cells producing 2HG: qHTS for the HT-1080-NT fibrosarcoma cell line | HT-1080-NT fibrosarcoma viability, CellTiter-Glo ATP luminescence, 48 h | Potency, µM (doses to about 46.1 µM), usual class: cytotoxic | 1.6% of 360,000 active;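 note: NT is the 2HG producing partner of a matched IDH1 knockdown line; nearly all actives have a fitted effect of over 55% in size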
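Read-out is CellTiter-Glo luminescence after 10 minutes at room temperature, following 48 hours' compound treatment of HT-1080-NT cells (750 cells/well, RPMI, 5% FBS, 37 degrees C).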
A number is an active result; i = inactive; ? = inconclusive; nt = no result shown. Unless noted, calls come from the whole dose curve; as a rule, active = well fitted curve in the direction sought with a large enough effect; inconclusive = small, poorly fitted or top-dose-only effect, or another doubt; inactive = no such curve, though single readings can be large; an effect the other way counts as inactive or inconclusive.

SMILES	HT1080 IDH1KD tx	12-LOX inh	TDP1 cell noCPT	IL1B secr inh	DT40 TDP1 CPT	HT1080NT lethal
CN(C)CCCNCC(=O)c1c(-c2ccccc2)n(C)c2ccccc12	?	?	18.4µM	i	29.1µM	?
O=C(Nc1nc2ccccc2[nH]1)C1CCCC1	i	i	i	?	i	i
COc1ccc(-c2nc(C)sc2CC(=O)O)cc1	i	i	i	i	i	i
CC(NC(=O)CN(C)CC(=O)Nc1ccc(Cl)cc1)c1ccc(F)cc1 (stereo not drawn)	i	?	18µM	?	?	i
CC1CCN(Cc2ccc(CNc3ccc(C#N)cn3)cc2)CC1	nt	i	nt	nt	nt	nt
CCNc1ncc2nc(-c3cc(F)cc(F)c3)c(=O)n(CCc3ccccc3)c2n1	nt	11µM	?	nt	?	nt
Cc1ccc(NC(=O)c2ncoc2-c2ccco2)c(Cl)c1	nt	i	nt	nt	nt	nt
CCCC(=O)N(c1ccc2oc(C)c(C(C)=O)c2c1)S(=O)(=O)c1ccc(CC)cc1	nt	i	nt	nt	nt	nt
CCOc1ccc(NC(=O)C(=O)NCc2ccco2)cc1	nt	i	i	nt	i	nt
Cc1nc2cc(Cl)ccc2cc1C(=O)NCc1cccnc1-n1cccn1	nt	i	nt	nt	nt	nt
O=c1c2ccccc2c(-c2ccc(O)cc2)nn1-c1cccc(C(F)(F)F)c1	20.6µM	i	14.6µM	-97.7	14.6µM	?
O=C(Nc1ccc(-c2noc(CCc3ccccc3)n2)cc1)c1cccnc1	?	i	12µM	?	18µM	?
CCOC(=O)N1CCC(n2c(SCC(=O)N3CCC(C)CC3)nc3ccccc3c2=O)CC1	i	i	?	?	16µM	i
CCc1ccccc1NC(=O)C(CC)Sc1nc2cc3c(cc2c(=O)n1Cc1ccco1)OCO3 (stereo not drawn)	i	i	?	i	16.4µM	i
Cc1ccccc1S(=O)Cc1ccc(C(=O)N2CCN(c3cccc(C)c3C)CC2)o1 (stereo not drawn)	nt	i	0.82µM	nt	0.651µM	nt
N#C/C(=C\c1cccs1)C(=O)c1ccccc1Cl	?	?	16µM	-98	29µM	?
CCCn1c(-c2ccc(Cl)cc2)nc2c(=O)n(C)c(=O)[nH]c21	nt	i	nt	nt	nt	nt
COC(=O)c1cc(OC)c(OC)cc1NC(=O)C1CCC(=O)N1S(=O)(=O)c1ccc(C)cc1 (stereo not drawn)	i	?	18µM	i	21µM	i
Cc1cc(NC(=O)c2cc(-c3cccnc3)nc3c(C)c(C)ccc23)no1	?	i	16µM	i	?	i
CC(C)CNC(=O)CCSc1nc(-c2ccc3c(c2)OCO3)cc(C(F)(F)F)n1	nt	i	nt	nt	nt	nt
CCc1nc2c(OCc3ccc(Cl)cc3)cccn2c1N(C)C(=O)c1ccccc1F	i	i	?	i	?	i
N#Cc1c(N)n[nH]c1CCCNc1nc(-c2ccccc2)nc2ccccc12	nt	i	nt	nt	nt	nt
COc1ccccc1OCc1nc2c3c(ncn2n1)Oc1cc(O)ccc1C3c1ccccc1 (stereo not drawn)	nt	i	nt	nt	nt	nt
COc1cc(C(O)c2nc(/C=C/c3ccccc3)cs2)ccc1F (stereo not drawn)	?	?	?	i	18µM	i
CCn1c2ccccc2c2cc(NC(=O)CSc3nnc(-c4cccc(F)c4)o3)ccc21	?	i	15µM	i	16µM	13µM
Cc1cc(C)c(C(=O)COC(=O)c2cc(=O)[nH]c3ccccc23)cc1C	nt	i	nt	nt	nt	nt
O=C(N[C@H]1CCCNC1=O)C1=C[C@@H](NC(=O)c2cccnc2)[C@@H](O)[C@H](O)C1	nt	i	nt	nt	nt	nt
CN1CCN(CCCNc2nc3ccccc3c3nc(-c4ccccc4)nn23)CC1	i	i	13µM	i	?	i

High-throughput results: PubChem, National Center for Advancing Translational Sciences (NCATS)
